How the values were obtained:
Format in all cases: functional
Plasmodium falciparum [1] = experiment: GSK_TCMDC: Inhibition of Plasmodium falciparum 3D7 in whole red blood cells, using parasite LDH activity as an index of growth. Test compounds present at 2uM
Plasmodium falciparum [2] = experiment: GSK_TCMDC: Inhibition of Plasmodium falciparum Dd2 in whole red blood cells, using parasite LDH activity as an index of growth. Test compounds present at 2uM
HepG2 = experiment: GSK_TCMDC: Percent inhibition of human HepG2 cell line. Test compounds present at 10uM.

SMILES	Inhibition (Plasmodium falciparum [1]) [%]	Inhibition (Plasmodium falciparum [2]) [%]	Inhibition (HepG2) [%]
CC(C)(C)NCCN(Cc1ccc(-c2ccc(C(F)(F)F)cc2)cc1)C(=O)Cn1c(CCc2cccc(F)c2F)nc(=O)c2ccccc21	99	68	46
CCC(COCc1ccc(Cl)cc1)N(C)CCN(C)C(CC)COCc1ccc(Cl)cc1.Cl (stereo unspecified)	95	78	89
CCOCCCNc1sc(S(=O)(=O)c2ccccc2)nc1S(=O)(=O)c1ccc(C)cc1	96	87	0
COc1ccc(S(=O)(=O)Nc2cc(C)cc(Br)c2OC)cc1N1CCN(C(=O)C(Cl)(Cl)Cl)CC1.Cl	91	66	9
Cl.N#Cc1ccc2c(c1)CCN(CCC1CCC(NC(=O)/C=C/c3ccc4ccccc4c3)CC1)CC2 (stereo unspecified)	97	12	20
COc1cc(C)nc2ccc(NC(=O)c3cc(C(F)(F)F)cc(C(F)(F)F)c3)cc12.Cl	100	99	16
CN(C)CCN(Cc1ccccc1-c1ccc(CNCCc2ccccc2)cc1)C(=O)NC1CCCCC1.O=C(O)C(F)(F)F	88	89	98
Cl.N=C(N)NN=Cc1c2ccccc2c(Cl)c2c(Cl)cccc12	91	72	71
COc1ccccc1C1CCN(Cc2csc(NC(=O)c3ccc(-c4ccc(C(F)(F)F)cc4)cc3)n2)CC1	85	23	62
O=C(NCc1ccccc1[S+]([O-])c1ccccc1CO)C(F)(F)F (stereo unspecified)	98	2	50
O=C(NCCc1ccccc1)N(Cc1cccc(-c2ccc(CNC3CCCC3)cc2)c1)C1CCN(Cc2ccccc2)CC1.O=C(O)C(F)(F)F	98	84	36
CS(=O)(=O)c1ccc(CCNCc2ccc(-c3ccc(CN(C(=O)C4CC(=O)c5ccccc54)C4Cc5ccccc5C4)cc3)nc2)cc1.O=C(O)C(F)(F)F (stereo unspecified)	90	21	5
CCN(CC)CCCNc1nccc(N(C)c2ccc(NC(=O)Nc3cc(C(F)(F)F)ccc3F)cc2)n1.O=C(O)C(F)(F)F	94	19	96
Cc1[nH]c(C)c(-c2ccc(OCc3ccccc3)cc2)c(=O)c1Br	97	96	19
CCCC(C)Nc1nc(C)cc(N[C@@H](Cc2ccccc2)C(=O)NCCOc2ccccc2)n1.O=C(O)C(F)(F)F (stereo partly specified)	100	68	10
CN(C)CCOc1ccc(-c2cc(-c3ccncc3)c(-c3ccc(Cl)c(O)c3)[nH]2)cc1.Cl	98	100	25
COc1ccc(-c2cc(C(=O)N[C@@H](CC3CCCCC3)C(=O)NCCN3CCCCC3)ccc2O)cc1	98	72	3

Reference: ChEMBL document CHEMBL1157539, “Thousands of chemical starting points for antimalarial lead identification” (Nature, 2010)
